Experimental findings from PubChem BioAssay AID720716 (Broad Institute, 2013) are described below.

The source made the active and inactive calls.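 The calls were made as follows: active = compounds whose fitted half-maximal concentration is at most twice the top tested dose; inconclusive = flat curve with 30 to 70% signal loss, or poor fit; inactive = flat, opposite-direction or too weak compounds.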

A short description of this assay: inhibitors of control Renilla luciferase reporter, dose response, counter-screen for Shn3 3'UTR targeting project, Clone20-Shn3RL cells, dual-Glo, dry powder (AID 720716). Conditions: 24 h; series mostly up to 35 µM. For orientation: Reporter assays use an easily measured gene product as a stand-in for the process of interest.
As for `COc1ccccc1N1CCN(c2ncc(C(=O)N3CCN(c4cccc(Cl)c4)CC3)c3ccccc23)CC1`, the outcome was inactive.

For `O=C1CSc2ccc(C(=O)Nc3cccc(S(=O)(=O)Nc4ccc(Br)cc4)c3)cc2N1`, the call was inactive.

Turning to `CN(CC(=O)Nc1cccc(S(=O)(=O)N2CCOCC2)c1)CC(=O)Nc1ccc(Cl)c(C(F)(F)F)c1`, the molecule was classed as inactive.

For the molecule `CCCOc1ccccc1C1CC(=O)Nc2cc3c(cc21)OCO3` (configuration not stated), the molecule was classed as inactive.

With `O=c1c2ccccc2nc2n1C(CSCc1ccc(Cl)cc1Cl)CS2` (configuration not stated), the result was inactive.

For the molecule `Cc1ccc2cc(CN(CC3CCCO3)C(=O)NC3CCCCC3)c(=O)[nH]c2c1C` (configuration not stated), the outcome was inactive.

On to `CC(=O)N1CCN(C(=O)CCc2cc(C(C)(C)C)c(O)c(C(C)(C)C)c2)CC1`, for which the call was inactive.

As to `CN(C)c1nc(-c2ccccn2)nnc1-c1ccccc1`, the molecule was classed as inactive.

Take `Cc1cc(N2CCCC2=O)cc(C)c1S(=O)(=O)NCCOc1ccc(C(C)(C)C)cc1`: the outcome was inactive.

In the case of `CCOC(=O)C1CCN(C(=O)c2ccc(OCC(=O)Nc3cccc(C(F)(F)F)c3)c(OC)c2)CC1`, the outcome was inactive.

On to `Cc1cc2c(cc(C(=O)N3CCC(C(=O)NC4CCCC4)CC3)n2Cc2c(F)cccc2Cl)o1`, for which the call was inactive.

For the molecule `COc1ccc(Nc2nc(N3CCCCC3)c3ccccc3n2)cc1`, the molecule was called inactive.

On to `CC(C)[C@H](NC(=O)OC(C)(C)C)c1nnc(S(=O)(=O)Cc2c(F)cccc2Cl)o1`, for which the molecule was classed as inactive.

On to `O=C(c1nnsc1S(=O)c1ccc(Cl)cc1)N1CCOCC1` (configuration not stated), for which the outcome was inactive.

As to `CCCc1nnc(NC(=O)c2nc(S(=O)(=O)Cc3ccc(C)cc3)ncc2Cl)s1`, the molecule was classed as inactive.

As to `CCOC(=O)c1ccc(NC(=O)Cn2ncc(Cl)c(Cl)c2=O)cc1`, the molecule was classed as inactive.

For the molecule `Fc1ccc(-n2nnnc2-c2cnc(-c3cccs3)nc2C(F)(F)F)cc1`, the outcome was inactive.

For `Nc1nonc1C(=O)NCCNCc1cc(Br)ccc1OCc1ccc(F)cc1`, the outcome was inactive.

Take `CC(=O)Nc1cccc(NC(=O)CSc2ncc(-c3ccc(Cl)cc3)n2Cc2ccco2)c1`: the outcome was inactive.

Consider `COc1cc2ncnc(N[C@H](C)c3ccccc3)c2cc1OC`, for which the call was inactive.

In the case of `COc1ccc(NS(=O)(=O)c2ccc(C(=O)N3CCCCCC3)cc2)cc1`, the call was inactive.

On to `CCOC(=O)C1(Cc2ccc(Cl)cc2)CCN(C(C)Cc2ccc(O)c(OC)c2)CC1` (configuration not stated), for which the molecule was called inactive.

With `CN(C(=O)COc1ccccc1C(=O)NCCOc1ccccc1)c1ccccc1`, the call was inactive.

For the molecule `COc1cc(CN2CCc3ccccc3C2)ccc1O`, the molecule was called inactive.

`COc1ccc(NC(=O)c2nc(S(=O)(=O)Cc3cccc(C)c3)ncc2Cl)c(OC)c1`: the call was inactive.

For `CC(C)(C)NC(=O)CSc1nc2ccc(NC(=O)CSc3nnnn3Cc3ccccc3)cc2s1`, the molecule was classed as inactive.

As to `COc1ccc2c(c1)c(CC(=O)Nc1cc(C)ccc1C)c(C)n2C(=O)c1ccc(Cl)cc1`, the outcome was inactive.
